High-throughput results from PubChem BioAssay.
In the library only some 1.6% were active in any assay of this set; here they are far more common.
KCNQ2 inh = inhibitors of rat KCNQ2 potassium channel | O88943 | AID 2156 | actives 1.1% (n = 310,000) | CHO-K1 KCNQ2, FluxOR thallium flux, 20 min; hits give low values | B-score at 10 µM;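 active means fluorescence ratio B-score at most minus 3 library SDs, with starting brightness B-score within 2 library SDs, cut at about -5.5 in these data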
KCNQ2 enhance = KCNQ2 (rat) channel potentiation; O88943; CHO-K1 KCNQ2, FluxOR thallium flux fluorescence; hits give high values; B-score at 10 µM; actives 0.54% (n = 310,000);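 active means fluorescence ratio B-score at least 3 SD of library B-scores, with initial fluorescence B-score within 3 of them, cut at about 5.3 in these data; same plate scores as AID 2156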;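 further: B-score of peak minus minimum over baseline fluorescence ratio after K+ and Tl+ stimulus; positive B-score means potentiation of KCNQ2 with more thallium influx and brighter signal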
Kir21 conf inh = confirmation of mouse Kir2.1 potassium channel inhibitors. shares compounds with KCNQ2 enhance. Kir2.1-expressing cells, FluxOR thallium flux fluorescence; hits give low values. Tl flux remaining, % of negative control (hits give low values), % at 10 µM. actives 41% (n = 2,300). AID 2032;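 active means Primary-screen hit whose thallium flux fell at least 3 control SD below untreated wells in both duplicates, with normal baseline fluorescence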
Target sequence (P35561 whole entry, looked up): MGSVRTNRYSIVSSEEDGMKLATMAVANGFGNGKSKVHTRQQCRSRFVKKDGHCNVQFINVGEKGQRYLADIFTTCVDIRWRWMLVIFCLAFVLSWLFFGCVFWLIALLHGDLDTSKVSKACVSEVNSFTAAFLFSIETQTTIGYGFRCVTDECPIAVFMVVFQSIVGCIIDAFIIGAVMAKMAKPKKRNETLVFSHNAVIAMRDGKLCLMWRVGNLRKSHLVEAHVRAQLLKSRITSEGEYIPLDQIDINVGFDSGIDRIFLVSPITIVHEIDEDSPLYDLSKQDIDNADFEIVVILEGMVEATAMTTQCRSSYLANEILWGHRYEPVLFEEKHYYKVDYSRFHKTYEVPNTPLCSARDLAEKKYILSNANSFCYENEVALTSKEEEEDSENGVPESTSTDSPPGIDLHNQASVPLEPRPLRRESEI
HEK293 Tl flux = counter-screen for Kir2.1 inhibitors: effect in parental HEK293 cells. FluxOR thallium flux fluorescence; 0% = unstimulated blank wells. FluxOR signal as % of negative control (100 = no effect), % at 10 µM. actives 19% (n = 2,300). shares compounds with KCNQ2 enhance;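 active means dye signal at least 3 control SD above or below untreated wells in both duplicates, raw fluorescence within 3, either direction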;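 further: percent is based on the flux ratio of peak minus minimum fluorescence over baseline F0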
CHO-K1 ctr = counter-screen for KCNQ2 potentiators: effect in parental CHO-K1 cells; shares compounds with KCNQ2 enhance; FluxOR thallium flux fluorescence; zero = vehicle mean+3SD, 100% = vehicle-minus-blank window; activity increase over 3SD of controls, % at 10 µM; actives 43% (n = 1,200); AID 2282;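 active means signal rise of at least 3 SD above the untreated control mean, in both duplicate wells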;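 further: counter screen of KCNQ2 potentiator hits so any rise reflects channel-independent effects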
KCNQ1 pot spec = human KCNQ1 counter-target activity of KCNQ2 potentiators. shares compounds with KCNQ2 enhance. CHO KCNQ1 stable, FluxOR thallium flux fluorescence; beyond 3SD, as % of vehicle-control signal. activation over 3SD threshold, % at 10 µM. actives 28% (n = 1,200). AID 2283;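 active means fluorescence ratio rise of at least 3 SD of vehicle wells above their mean, in both replicate wells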
KCNQ2 pot confirm = confirmation of rat KCNQ2 potassium channel potentiators | actives 68% (n = 1,200) | shares compounds with KCNQ2 enhance | CHO-KCNQ2 cells, FluxOR thallium flux fluorescence | potentiation, less the hit threshold, % at 10 µM;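 active means fluorescence ratio rising 3 SD or more over the vehicle control mean in both replicates, plus primary screen hit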;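 further: peak minus minimum thallium fluorescence divided by baseline after K/Tl stimulus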
Kir2-1 sel = tests whether KCNQ2 potentiators also affect mouse Kir2.1. shares compounds with KCNQ2 enhance. HEK293 Kir2.1, FluxOR thallium flux fluorescence. activity over 3SD threshold, % at 10 µM. actives 2% (n = 1,200). AID 2345;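 active means fluorescence ratio rise of at least 3 SD above the vehicle-control mean, seen in both replicates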
KCNQ2 W236L pot = rat KCNQ2 W236L mutant potentiation by KCNQ2 potentiators. CHO KCNQ2-W236L, automated patch clamp current. actives 10% (n = 940). shares compounds with KCNQ2 enhance. current increase over 3SD of negative controls (%), hits give high values, % at 25 µM;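 active means current increase at least 3 SD of the untreated controls above them in both duplicate recordings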
Of the large screens only hits and unclear results are named; the others gave an inactive call (follow-up assays come after a bar, where shown).

Cc1ccc(Sc2nc(-c3ccccc3)ccc2C#N)cc1	none (no result: KCNQ2 enhance)
CCOc1cc(CNCCO)cc(Br)c1OCc1cccs1	none | Kir21 conf inh 23% | HEK293 Tl flux inactive
CCOc1cc(C)c(Cl)cc1S(=O)(=O)NCc1ccc2c(c1)OCO2	none (no result: KCNQ2 enhance) | Kir21 conf inh 68% | HEK293 Tl flux inactive
CCc1nc(SCC(=O)N2CCCCCC2)c2c(=O)n(C)c(=O)n(C)c2n1	KCNQ2 enhance 5.5 | Kir21 conf inh inactive | HEK293 Tl flux inactive | CHO-K1 ctr inactive | KCNQ1 pot spec 5.9 | KCNQ2 pot confirm 35 | Kir2-1 sel inactive | KCNQ2 W236L pot inactive
NC(=S)n1[nH]c(-c2ccc([N+](=O)[O-])cc2)c(N=Nc2cccc([N+](=O)[O-])c2)c1=O	none
CCC(=O)N1CCC2(CC1)Oc1ccc(Cl)cc1C(=O)C21CC(c2ccccc2)=NO1 (configuration not stated)	none (no result: KCNQ2 enhance)
COc1ccccc1C(CC(=O)Nc1ccccc1C)c1ccc(OC(C)C)cc1 (configuration not stated)	none (no result: KCNQ2 enhance)
Cc1ccccc1OCc1nc(C#N)c(N2CCCC2)o1	none (no result: KCNQ2 enhance)
CC(NCCC(c1ccccc1)c1ccccc1)c1ccccc1 (configuration not stated)	none | Kir21 conf inh 44% | HEK293 Tl flux inactive
O=C(Nc1cc(Sc2nc3ccccc3s2)cc([N+](=O)[O-])c1)c1ccccc1	none (no result: KCNQ2 enhance)
COC(=O)c1ccc2c(=O)n(Cc3ccc(C(=O)NCCCN4CCC(C)CC4)cc3)c(=S)[nH]c2c1	none
Cn1c(-c2ccc(F)cc2)cnc1NCc1ccc(F)cc1	none (no result: KCNQ2 enhance) | Kir21 conf inh 38% | HEK293 Tl flux inactive
CCOC(=O)c1c(CSc2ccc(CC)cc2)oc2ccc(O)c(CN(C)C)c12	KCNQ2 inh -5.8 | Kir21 conf inh 16% | HEK293 Tl flux inactive
CN(C)/C=C/C(=O)c1ncc(C(F)(F)F)cc1Cl	none
CC(NC(=O)c1ccccc1)C(=O)NC1=NCCS1 (configuration not stated)	none
CCOc1cc(CNCc2ccncc2)cc(Br)c1OCc1ccccc1F	none (no result: KCNQ2 enhance) | Kir21 conf inh 52% | HEK293 Tl flux inactive
COC(=O)CC1C(=O)NCCN1C(=O)Nc1ccc(Cl)c(Cl)c1 (configuration not stated)	none
CC(Sc1nc(NC(C)(C)C)nc(N(C)C)n1)C(=O)Nc1ccccc1 (configuration not stated)	none (no result: KCNQ2 enhance)
Cc1ccc(Oc2ccc(NC(=O)c3ccco3)cc2)cc1	KCNQ2 enhance 14 | Kir21 conf inh inactive | HEK293 Tl flux 73% | CHO-K1 ctr inactive | KCNQ1 pot spec inactive | KCNQ2 pot confirm 33 | Kir2-1 sel inactive | KCNQ2 W236L pot 19%
CCC(C)Sc1ccc(-c2nc3ccc(C)cn3c2NCc2ccccc2)cc1OC (configuration not stated)	none (no result: KCNQ2 enhance)
N#Cc1ccc(-c2nc3ccc(Br)cc3c(=O)n2O)cc1	none
COc1ccccc1NC1=C(NC(C)=O)C(=O)c2ccccc2C1=O	KCNQ2 enhance 8 | Kir21 conf inh inactive | HEK293 Tl flux inactive | CHO-K1 ctr inactive | KCNQ1 pot spec inactive | KCNQ2 pot confirm 4.8 | Kir2-1 sel inactive | KCNQ2 W236L pot inactive
Cc1c(C)n(CCN(C)C)c2ccc(C(=O)OCCN(C)C)cc12	none
